These results are taken from PubChem BioAssay (NCATS).

Values joined by “and” are separate entries in the source; they are usually repeats but may differ in a detail not shown here. Equal values may be shown once. Unmarked numbers belong to inactive results. Inconclusive results are not listed. Active and inactive are the calls of the source. Unless noted, calls follow the shape of the dose curve; as a rule, active = well fitted inhibition curve with a large enough effect; inconclusive = small, poorly fitted or top-dose-only effect; inactive = flat fitted curve, though single readings scatter. Where a SMILES comes first, the peptide text is derived from it. Bridges are numbered along the chain shown (N, C = ends). [ ]: non-standard residue; d: D form. The star is where a group is joined. Dab(CH2SO3H) = N[C@@H](CCNCS(=O)(=O)O)C(=O)O; X3 = CC[C@@H](C)CCCCC(=O)*; Dab = NCC[C@H](N)C(=O)O

Experiment [1] in a line: Drug repurposing screens with cells derived from glioblastoma tumor samples (AID 1345199). Also: nearly all actives have a fitted effect of over 40% in size. Also: potency is read from the fitted curve at half-maximal effect. As to activity, negative = cell killing: % is scaled to controls: 0 for no effect and ±100 for the full control effect. The note with it: GBM patient neurospheres viability, ATP luminescence, 48 h. In short, it runs like this: (§1)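 Primary testing used CD133+ neurospheres from four GBM patients, seven concentrations, 48 h exposure and ATP-based viability; confirmation added three slower-growing patient lines.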

In the next experiment the test system is astro (control astrocytes). The experiment is described as above. Conditions: viability, ATP luminescence, 48 h; series mostly up to 45.9 µM. Put shortly: as §1
The nature of experiment [2]: qHTS assay for small molecule activators of the human pregnane X receptor (PXR) signaling pathway (AID 720659; call rule not given here; also: 0% is about no effect). Conditions: DPX-2 HepG2 CYP3A4-luciferase, 24 h; series mostly up to 92.3 µM. For orientation: Quantitative high-throughput screening tests each substance at several concentrations.
For experiment [3], the target named is Nuclear receptor subfamily 1 group I member 2 (Rattus norvegicus) (UniProt Q9R1A7). The experiment in a line: qHTS assay for small molecule activators of the rat pregnane X receptor (rPXR) signaling pathway (AID 651751; call rule not given here; also: 0% is about no effect). The note with it: rPXR reporter cells, luciferase (One-Glo), 24 h.
Setting [4] is: at 20 µM (top of the series), tumour line C.
[5] abbreviates: at 45.9 µM (top of the series), tumour line B.
[6] abbreviates: at 45.9 µM (top of the series), tumour line D.
The mark [7] stands for this setting: at 46 µM (top of the series), tumour line A.
[8] abbreviates: at 46.1 µM (top of the series), tumour line C.

Sequence of Nuclear receptor subfamily 1 group I member 2 (Rattus norvegicus) (Q9R1A7 whole entry, looked up): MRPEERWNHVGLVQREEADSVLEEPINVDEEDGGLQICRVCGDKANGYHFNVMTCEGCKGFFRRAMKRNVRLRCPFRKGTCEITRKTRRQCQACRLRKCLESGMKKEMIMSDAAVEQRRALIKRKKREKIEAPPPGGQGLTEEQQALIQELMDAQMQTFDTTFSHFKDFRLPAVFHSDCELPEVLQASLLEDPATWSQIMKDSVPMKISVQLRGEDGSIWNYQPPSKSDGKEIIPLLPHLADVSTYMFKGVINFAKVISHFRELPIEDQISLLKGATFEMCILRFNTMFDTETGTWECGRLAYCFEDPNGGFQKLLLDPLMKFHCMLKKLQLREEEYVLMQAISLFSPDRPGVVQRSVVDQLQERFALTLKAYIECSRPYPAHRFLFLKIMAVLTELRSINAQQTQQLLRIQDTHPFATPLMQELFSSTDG

For `CCN(CC)Cc1cc(Nc2ccnc3cc(Cl)ccc23)ccc1O`, the activity, negative = cell killing in experiment [1] (setting [4]) is -18.3%. Moreover, the values for the Potency in experiment [1] (tumour line A) and in experiment [1] (tumour line D) were 12.6 µM (active) and 14.1 µM (active), respectively. Moreover, the Potency result in the experiment with astro was “inactive”.

Turning to `CCOC(C)=O`, the activity, negative = cell killing in experiment [1] (setting [5]) is -6.99%; in experiment [1] (setting [6]), -8.33%; in experiment [1] (setting [7]) it was -18.3%; in experiment [1] (setting [8]), 2.8%. The Potency result with astro is “inactive”. In addition, the call in experiment [2] was inactive.

As to `CCC(=O)OCC(=O)[C@@]1(OC(=O)CC)[C@H](C)C[C@H]2[C@H]3[C@H]([C@@H](O)C[C@@]21C)[C@@]1(C)C=CC(=O)C=C1C[C@H]3Cl`, the activity, negative = cell killing in experiment [1] (setting [4]) was -8.97%; in experiment [1] (at 21.2 µM (top of the series), tumour line B), -7.29%; in experiment [1] (at 21.2 µM (top of the series), tumour line D), -17.3%. Besides, the Potency entry with astro is “inactive”.

Turning to `CCCCCCCC(=O)O`, the activity, negative = cell killing was -7.1% in experiment [1] (setting [5]), -17.5% in experiment [1] (setting [6]), -22.2% in experiment [1] (setting [7]) and -13.3% in experiment [1] (setting [8]). Moreover, the Potency result with astro is “inactive”. Moreover, the max response in experiment [3] was 2.58% and -1.34%. Further, the molecule was classed as inactive in experiment [2].

Turning to `CO[C@H]1C=CO[C@@]2(C)Oc3c(C)c(O)c4c(O)c(c5c(nc6cc(C)ccn65)c4c3C2=O)NC(=O)/C(C)=C\C=C[C@H](C)[C@H](O)[C@@H](C)[C@@H](O)[C@@H](C)[C@H](OC(C)=O)[C@@H]1C`, the activity, negative = cell killing was -10.2% in experiment [1] (setting [5]), -26.2% in experiment [1] (setting [6]) and -2.47% in experiment [1] (setting [8]). Besides, the Potency entry with astro is “inactive”.

On to `CC[C@@H](C)CCCCC(=O)N[C@@H](CCNCS(=O)(=O)O)C(=O)N[C@H](C(=O)N[C@@H](CCNCS(=O)(=O)O)C(=O)N[C@H]1CCNC(=O)[C@H]([C@@H](C)O)NC(=O)[C@H](CCNCS(=O)(=O)O)NC(=O)[C@H](CCNCS(=O)(=O)O)NC(=O)[C@H](CC(C)C)NC(=O)[C@@H](CC(C)C)NC(=O)[C@H](CCNCS(=O)(=O)O)NC1=O)[C@@H](C)O` (X3-[Dab(CH2SO3H)]T[Dab(CH2SO3H)][Dab][Dab(CH2SO3H)][dL]L[Dab(CH2SO3H)][Dab(CH2SO3H)]T; lactam 4-C), for which the results for the activity, negative = cell killing in experiment [1] (setting [5]), in experiment [1] (setting [6]) and in experiment [1] (setting [7]) were -7.01%, 10.8% and -16.2%, respectively. Besides, the Potency result in the experiment on astro is “inactive”.

On to `CC(=O)OCC(=O)[C@@]12OC3(CCCC3)O[C@@H]1C[C@H]1[C@@H]3CCC4=CC(=O)C=C[C@]4(C)[C@@]3(F)[C@@H](O)C[C@@]12C`, for which the figures for the activity, negative = cell killing in experiment [1] (setting [5]), in experiment [1] (setting [6]) and in experiment [1] (setting [8]) were -7.71%, -10.7% and 3.06%, respectively. Also, in the experiment on astro, the Potency entry was “inactive”.

`CC(O)CO` (stereo unspecified): the activity, negative = cell killing was 0.179% in experiment [1] (setting [5]), 10.5% in experiment [1] (setting [6]), -19.9% in experiment [1] (setting [7]) and -8.89% in experiment [1] (setting [8]). Also, the Potency entry in the experiment on astro is “inactive”. In addition, in experiment [3], the max response is -2.73% and 0.891%. Also, the molecule was classed as inactive in experiment [2].

In the case of `O=C(O)CN(CCN(CC(=O)O)CC(=O)O)CC(=O)O`, the activity, negative = cell killing in experiment [1] (setting [5]) was -9.39%; in experiment [1] (setting [6]), -15%; in experiment [1] (setting [7]) it was -14.7%; in experiment [1] (setting [8]), -16.4%. Also, in the experiment with astro, the Potency entry is “inactive”. Moreover, the max response in experiment [3] was 0.191% and 7.12%.

Consider `COC(F)(F)C(Cl)Cl`, for which the activity, negative = cell killing is -7.55% in experiment [1] (setting [5]), -1.1% in experiment [1] (setting [6]) and -22% in experiment [1] (setting [7]). Besides, the Potency result with astro is “inactive”.

Turning to `O=C(COc1ccc(Cl)cc1)OCCNC12CC3CC(CC(C3)C1)C2`, the activity, negative = cell killing is -5.61% in experiment [1] (setting [5]), -18.7% in experiment [1] (setting [6]) and -2.27% in experiment [1] (setting [8]). For the same molecule, the Potency result with astro was “inactive”.

As for `CC1(C)C(C=C(Cl)Cl)C1C(=O)OCc1cccc(Oc2ccccc2)c1` (stereo unspecified), the activity, negative = cell killing in experiment [1] (setting [5]) is -14.8%; in experiment [1] (setting [6]), -15.5%; in experiment [1] (setting [8]), 6.86%. The Potency entry in the experiment on astro is “inactive”.

Turning to `COC(=O)[C@H]1[C@H]2C[C@@H]3c4[nH]c5ccccc5c4CCN3C[C@H]2C[C@@H](OC(=O)c2cc(OC)c(OC)c(OC)c2)[C@@H]1OC`, the activity, negative = cell killing in experiment [1] (setting [5]) and in experiment [1] (setting [8]) was -12.2% throughout. Besides, the Potency in experiment [1] (tumour line A) was 12.6 µM (active). In addition, in the experiment on astro, the Potency result was “inactive”.

With `C/C1=C2N=C(/C=C3N=C(/C(C)=C4\[N-][C@@](C)([C@@H]5N=C1[C@](C)(CCC(=O)NCC(C)OP(=O)(O)O[C@H]1[C@@H](O)[C@@H](n6cnc7cc(C)c(C)cc76)O[C@@H]1CO)[C@H]5CC(N)=O)[C@@](C)(CC(N)=O)[C@@H]4CCC(N)=O)[C@@](C)(CC(N)=O)[C@@H]\3CCC(N)=O)C(C)(C)[C@@H]/2CCC(N)=O.CC(=O)O.[Co]` (stereo partly specified), the activity, negative = cell killing in experiment [1] (setting [5]) is -15.2%; in experiment [1] (setting [6]), -26.7%; in experiment [1] (setting [7]), -29%. Further, the Potency result in the experiment on astro was “inactive”.
